# Jurkat NFkB inh: inhibitors of the PMA/ionomycin-induced NF-kB reporter in Jurkat cells | PMA/ionomycin-induced NF-kB luciferase reporter, luminescence | inhibition, % at 4 µM | 330,000 compounds, 0.53% hits; in the data active = inhibition above about 50%
# H9c2 protect: modulators protecting cardiomyocytes from myocardial damage | H9c2 cardiomyocytes, H2O2 injury protection, ATPLite, 2 h | protection from H2O2 cell death, % at 20 µM | 360,000 compounds, 0.63% hits;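 active = compounds giving at least 50% protection of heart cells from peroxide-induced death in the single-dose screen, raw or plate-pattern-corrected value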;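 also: 0% = DMSO wells with peroxide and 100% = DMSO wells without peroxide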
# 697 NFkB inh: inhibitors of the PMA/ionomycin-induced NF-kB reporter in 697 B cells; 697 B-cell NF-kB luciferase reporter, 16 h; inhibition, % at 4 µM; 330,000 compounds, 0.33% hits; AID 435022; in the data active = inhibition above about 35%
# Gli-Sufu block: blocks Gli-Sufu signaling in a luciferase reporter; 340,000 compounds, 0.74% hits; inhibition, % at 5 µM; Sufu-KO-LIGHT fibroblasts, Gli luciferase reporter luminescence; AID 588413;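 active = inhibition above about 55%, limit read from the data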;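 also: 0% = DMSO-treated cells and 100% = wells with medium but no cells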
# NR2F2 inh: inhibitors of human COUP-TFII (NR2F2); P24468; HEK293T NGFI-A luciferase reporter, luminescence; inhibition, % at 8.6 µM; 370,000 compounds, 0.7% hits;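 active = inhibition above a per-plate cutoff, mean inhibition of test wells between control levels plus 3 SD, cut at about 38% in these data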;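 also: cells cotransfected with COUP-TFII expression vector driving the NGFI-A reporter; 0% = median of COUP-TF2 test wells and 100% = reporter-only cells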
# Target sequence (P24468 whole entry, looked up): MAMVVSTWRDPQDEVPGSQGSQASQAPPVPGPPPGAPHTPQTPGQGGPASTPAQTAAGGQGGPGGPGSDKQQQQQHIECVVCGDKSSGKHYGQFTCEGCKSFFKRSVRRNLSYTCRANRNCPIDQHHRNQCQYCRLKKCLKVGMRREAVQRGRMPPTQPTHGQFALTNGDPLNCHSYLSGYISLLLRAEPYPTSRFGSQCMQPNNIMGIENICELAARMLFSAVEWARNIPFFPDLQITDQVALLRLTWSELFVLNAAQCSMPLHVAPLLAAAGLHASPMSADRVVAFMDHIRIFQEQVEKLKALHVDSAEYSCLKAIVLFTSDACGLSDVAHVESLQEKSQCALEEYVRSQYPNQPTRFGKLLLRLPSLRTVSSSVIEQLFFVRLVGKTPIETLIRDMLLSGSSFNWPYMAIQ
# TAG inh: reduces triacylglycerol accumulation in H9c2 cells; Nile Red lipid (TAG) fluorescence; cells loaded with 200 µM oleic acid; inhibition, % at 12.5 µM; 230,000 compounds, 0.66% hits;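 active = pattern-corrected inhibition of lipid staining of at least 50% with the nuclear-stain viability signal not falling by more than 50%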;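 also: 0% = DMSO wells and 100% = triacsin C control wells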
# The depositor's hits bear a star; · = no result given. Compounds with a hit are over-represented: about 2.6% of the library has one in this group of screens.
SMILES,Jurkat NFkB inh,H9c2 protect,697 NFkB inh,Gli-Sufu block,NR2F2 inh,TAG inh
CC(=O)Nc1cc2nc3ccccc3oc-2cc1=O,·,·,·,·,10.1,·
COc1ccc(/C=N/NC(=O)c2cc(OC)c(OC)c(OC)c2)cc1CN1CCc2cc(OC)c(OC)cc2C1C (stereo not drawn),-9.8,66.1*,20.1,·,-1.6,33.3
COC(=O)C1CCN(C2CN(Cc3cn(Cc4ccc(C(F)(F)F)cc4)nn3)S(=O)(=O)C2)CC1 (stereo not drawn),·,·,·,·,12.3,·
C=CCN(CC#Cc1ccccn1)Cc1ccc(OC)cc1OC,·,·,·,·,0.7,·
COC(=O)C1CN(Cc2cn(CCC3OCCO3)nn2)CCS(=O)(=O)N1Cc1ccc(F)cc1 (stereo not drawn),·,·,·,·,-13.7,·
COc1ccc(C(C(=O)NCC2CCCO2)N(Cc2cccs2)C(=O)c2snc(C(N)=O)c2N)cc1OC (stereo not drawn),-4.3,30.3,-17.4,11.6,-2.1,·
Nc1nn(-c2ccccc2)c(N)c1N=Nc1cccc(F)c1,-15.2,-3.9,-232.3,-99.0,-77.9,53.6*
CCC(=O)Nc1ccc(C(=O)Cn2ncc(Cl)c(Cl)c2=O)cc1,-11.3,-19.0,-26.3,5.7,-12.1,61.3*
CC1CCc2nc(N)c(C#N)c(-c3ccncc3)c2C1 (stereo not drawn),6.7,-0.5,9.7,5.7,-12.7,40.3
O=[N+]([O-])c1cc(-c2nnc(C34CC5CC(CC(C5)C3)C4)o2)cc([N+](=O)[O-])c1,-4.0,0.3,16.3,25.6,10.8,·
O[C@H](COc1cccc(F)c1)CN1CCC(C(O)(c2ccccc2)c2ccccc2)CC1,·,·,·,·,-4.8,·
CCCS(=O)(=O)c1c(S(=O)(=O)CCC)c2c(C)cccn2c1C(=O)N/N=C/c1cc(O)cc(O)c1,6.3,53.4*,-31.8,25.1,6.6,·
CCN1CCN(Cc2ccc(NC(=O)c3ccc(C)c(NC(=O)c4ccc5n[nH]nc5c4)c3)cc2C(F)(F)F)CC1,-12.8,-4.8,1.4,2.4,8.3,20.9
COc1cc2c(cc1NC(=O)CSc1nnc(-c3ccccc3F)n1-c1ccc(C)cc1)oc1ccccc12,·,·,·,·,-20.6,·
COc1ccc(-c2cc(-c3nnc(SCC(=O)Nc4ccc(OCc5ccccc5)cc4)n3N)[nH]n2)cc1,·,·,·,·,-31.4,·
Cn1nnnc1Sc1ncnc2scc(-c3cccc(Br)c3)c12,13.2,-18.9,-53.9,-9.4,-0.4,67.5*
Cc1ccc2nc(-c3ccccn3)cc(C(=O)Nc3ccc(S(=O)(=O)N4CCOCC4)cc3)c2c1,6.6,23.9,4.8,16.7,-10.1,23.0
CCOC(=O)N1CCC(NC(=O)c2cc3c(-c4ccccc4F)nn(C)c3s2)CC1,-8.1,50.4*,4.0,9.7,-5.6,-11.7
Cc1ccccc1CN1CCCCC(NC(=O)C2CCCC2)C1=O (stereo not drawn),·,·,·,·,2.4,·
CCCc1cc(=O)oc2cc(OCC(=O)N3CC[C@@]4(O)CCCC[C@H]4C3)ccc12,·,3.4,·,·,-3.6,·
O=C(N/N=C/c1ccc2c(c1)OCO2)c1ccc(NC(=O)c2ccccc2Cl)cc1,10.3,56.1*,12.9,-14.6,6.2,·
O=C(CCc1nc2ccccc2c(=O)[nH]1)N1CCN(S(=O)(=O)c2ccc(F)cc2)CC1,-8.3,86.5*,3.6,1.2,-13.4,1.1
O=C(Nc1cccnc1)c1sc(Nc2ccccc2)nc1-c1ccccc1,2.9,65.3*,18.5,2.1,3.9,·
CCN(CC)CCNC(=O)c1ccc2c(=O)n(C3CCCC3)c(=S)[nH]c2c1,-30.0,14.9,-60.7,70.7*,2.4,·
C#CCOCCOCCOCCNc1nc(N2CCN(C(=O)CCCCCCCCCCNC(=O)[C@H](CCCCN)n3cc(C[C@@H](C)CC)nn3)CC2)nc(N2CCN(C(=O)CCCCCCCCCCNC(=O)[C@H](CCCCN)n3cc(C[C@@H](C)CC)nn3)CC2)n1,·,-8.5,·,6.9,·,88.4*
SMILES,Jurkat NFkB inh,H9c2 protect,697 NFkB inh,Gli-Sufu block,NR2F2 inh,TAG inh
Cc1cc(Br)ccc1NC(=O)CNC(=O)Cn1ncc(Cl)c(Cl)c1=O,27.9,-20.2,-26.4,-10.2,12.6,55.9*
COC(=O)[C@]12C[C@H](CC(=O)N3CCN(C(=O)C4CC4)CC3)C(=O)N(Cc3ccc(Cl)cc3Cl)C1=C[C@H](C1CCCC1)O[C@@H]2C,·,·,·,·,14.5,·
CCOc1ccc(-c2cc(CCCC(=O)NCCC(C)C)no2)cc1,-24.8,-7.6,26.6,-5.0,4.1,·
CN(C)C(=O)c1ccc(-c2n[nH]c(=O)c3ccccc23)cc1,7.8,62.5*,17.0,-12.2,26.9,-0.9
CC(OC(=O)Cc1n[nH]c(=O)c2ccccc12)C(=O)Nc1cccc([N+](=O)[O-])c1 (stereo not drawn),13.6,57.5*,8.3,-4.9,3.4,-2.2
O=C(N/N=C/c1ccc(O)cc1)c1ccc(COc2cc(Cl)ccc2Cl)o1,18.2,67.7*,-40.9,14.8,-3.7,4.2
N=c1n(Cc2ccc(Cl)cc2)c2ccccc2n1CC(O)COc1ccccc1 (stereo not drawn),18.8,-22.4,-13.4,53.1,4.9,73.2*
COCc1cc(N2CCN(C(=O)OC(C)(C)C)C[C@H]2C)ccc1N1CCN(Cc2ccccc2)[C@@H](C)C1,·,·,·,·,18.4,·
COC(=O)[C@]12C[C@H](CC(=O)NCc3cccc4ccccc34)C(=O)N(CCC3=CCCCC3)C1=C[C@H](C1CCCC1)O[C@@H]2C,·,·,·,·,-9.7,·
O=[N+]([O-])c1ccc(C[n+]2cccc3ccccc32)cc1,7.6,-0.4,10.2,-0.1,-5.0,-6.1
CCOc1ccc(-n2c(O)c(/C=N/NC(=O)C3COc4ccccc4O3)c3ccccc3c2=O)cc1 (stereo not drawn),-0.9,55.7*,-6.6,-8.1,-3.4,·
Cc1cccc(C(C)C)c1NC(=O)C(C)OC(=O)Cc1n[nH]c(=O)c2ccccc12 (stereo not drawn),-13.7,70.9*,5.5,-12.4,1.0,12.5
CCN(C(=O)C1CCN(c2ncccn2)CC1)c1ccccc1,·,·,·,·,-16.9,·
Cc1nn(C)c(C)c1NS(=O)(=O)c1ccc(Cl)cc1,-3.4,-8.3,-0.9,-4.1,12.4,-12.1
COc1cc(NC(=O)c2ccccc2)c(C)cc1NC(=O)CSc1nnc(-c2cnccn2)n1-c1ccc(C)cc1,·,·,·,·,4.7,·
Cc1cccc(/N=C/c2c(O)ccc3oc4c(c23)CCCC4)n1,12.3,75.4*,-22.4,4.2,·,·
Cc1ccc(C)c(NC(=S)Nc2ccc(S(=O)(=O)Nc3ncccn3)cc2)c1,6.9,6.5,18.5,8.4,10.4,·
CCOC(=O)C1=Nc2ccccc2C1=[N+]=[N-],-25.6,72.0*,-19.7,19.3,17.2,-52.9
CC(C)C1Nc2ccc(C(=O)N3CCN(c4ccccn4)CC3)cc2NC1=O (stereo not drawn),-1.6,51.4*,5.3,-5.8,10.8,·
CCOC(=O)c1c(NC(=O)c2nn(CC)cc2Br)c(C#N)nn1-c1ccccc1,4.6,9.9,-9.9,7.0,-1.9,·
COc1ccc(Cc2nnc(N/N=C/c3ccc(Br)cc3)[nH]c2=O)cc1OC,-1.7,-6.4,4.4,-1.3,-14.2,-10.2
COc1ccc2[nH]c3c(c2c1)CCN[C@]31C(=O)Nc2ccccc21,·,·,·,·,-19.5,·
O=C(N/N=C/c1ccc(O)cc1O)c1ccc(CN2C(=O)c3cccc4cccc2c34)cc1,33.2,52.0*,-78.0,21.5,-17.1,6.7
Oc1ccc(CN2CCc3ccccc3C2)c2cccnc12,37.0,39.5,-2.9,84.3*,9.6,·

# Screening results from PubChem.
